Screens: PubChem, several laboratories
IDE cell activ = human IDE activators in live cells, primary screen, fluorescence polarization, HEK cells, FAbeta-B substrate. FAbeta-B cleavage; 0% vehicle, 100% cell-free pure enzyme wells. Insulin-degrading enzyme (Homo sapiens), P14735. 340,000 tested, 0.073% active. activation, % at 5.96 µM;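 active = activation above the mean of all tested compounds plus 3 SD, set per screening campaign, cut at about 17% in these data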
Target sequence (P14735 whole entry, looked up): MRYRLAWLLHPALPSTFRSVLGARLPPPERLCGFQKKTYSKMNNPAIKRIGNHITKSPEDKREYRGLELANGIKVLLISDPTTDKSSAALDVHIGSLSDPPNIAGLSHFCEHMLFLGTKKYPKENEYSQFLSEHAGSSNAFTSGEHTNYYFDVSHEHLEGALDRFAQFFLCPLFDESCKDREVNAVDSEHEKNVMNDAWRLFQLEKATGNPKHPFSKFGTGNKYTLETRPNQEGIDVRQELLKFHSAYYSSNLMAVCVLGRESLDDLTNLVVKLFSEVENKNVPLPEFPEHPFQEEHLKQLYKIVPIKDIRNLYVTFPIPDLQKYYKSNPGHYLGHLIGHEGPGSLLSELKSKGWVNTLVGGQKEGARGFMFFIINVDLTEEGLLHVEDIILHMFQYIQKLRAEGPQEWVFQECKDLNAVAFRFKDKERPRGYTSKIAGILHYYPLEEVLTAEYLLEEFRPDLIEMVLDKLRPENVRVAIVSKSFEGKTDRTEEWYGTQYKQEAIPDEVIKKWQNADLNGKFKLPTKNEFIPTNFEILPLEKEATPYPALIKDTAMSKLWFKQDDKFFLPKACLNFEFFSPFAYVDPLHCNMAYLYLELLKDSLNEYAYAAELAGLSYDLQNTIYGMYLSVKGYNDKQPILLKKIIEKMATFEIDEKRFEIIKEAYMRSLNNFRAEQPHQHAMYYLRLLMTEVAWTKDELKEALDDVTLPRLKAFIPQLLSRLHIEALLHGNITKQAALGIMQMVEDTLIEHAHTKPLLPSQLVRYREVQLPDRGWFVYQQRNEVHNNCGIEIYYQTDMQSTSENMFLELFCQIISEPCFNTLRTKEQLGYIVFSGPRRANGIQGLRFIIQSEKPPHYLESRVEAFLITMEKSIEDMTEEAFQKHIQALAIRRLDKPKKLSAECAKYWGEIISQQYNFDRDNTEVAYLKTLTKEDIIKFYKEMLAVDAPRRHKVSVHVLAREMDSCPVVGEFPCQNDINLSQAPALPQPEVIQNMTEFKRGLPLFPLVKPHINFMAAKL
IDE inh = human IDE inhibitors in live cells, primary screen, fluorescence polarization, HEK cells, FAbetaB substrate; FAbetaB cleavage; inhibition, % at 5.59 µM; 320,000 tested, 0.41% active; AID 434962, 2010;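 active = percent inhibition above the average of all tested compounds plus 3 SD, set per screening campaign, cut at about 16% in these data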;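 also: IDE supplied by intact live HEK cells; FP after avidin binding of uncleaved biotin substrate so inhibition keeps polarization high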
PolyA inhibitor = polyadenylation inhibitors in yeast reporter cells, primary screen, luminescence, S. cerevisiae; S. cerevisiae SKY197-pL101 polyadenylation reporter, beta-gal luminescence; efflux-impaired pdr1/pdr3 knockout yeast; score 100 = 6 SD above DMSO; activity score, % at 12 µM; 300,000 tested, 0.02% active; AID 1875, 2009;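 active = lowest replicate activity score at least 50, where 100 means six control SD above control mean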;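 also: yeast exposed to compound for 9 h at 30 °C; higher score means more reporter readthrough which indicates perturbed polyadenylation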
CaV13 ICDI inh = Primary screen for inhibitors of IQ motif and Ca2+-dependent inactivation inhibitor domain binding in CACNA1D, Förster resonance energy transfer in living cells, …. HEK cells, CFP/YFP FRET ICDI-IQ, plate reader, 10 min; percent FRET-ratio fall versus neutral wells. inhibition, % at 12.3 µM. 340,000 tested, 0.098% active. AID 743397;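 active = mean replicate inhibition of at least 30% and at least 1% of replicates passing that level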
M18AAP inhibitor = PfM18AAP inhibitors, malaria aminopeptidase, primary screen, biochemical, QFRET, recombinant enzyme. M18 aspartyl aminopeptidase (Plasmodium falciparum 3D7). H-Glu-NHMec fluorogenic cleavage. inhibition, % at 7.35 µM. 290,000 tested, 1.2% active;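 active = inhibition above the campaign mean inhibition over all tested compounds plus 3 SD, cut at about 28% in these data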
ALR inh = inhibitors of human ALR sulfhydryl oxidase, primary screen, biochemical, H2O2 detection, HRP-luminol luminescence, single point | FAD-linked sulfhydryl oxidase ALR (Homo sapiens), P55789 | purified ALR, DTT oxidation | inhibition, % (concentration not given with the values) | 290,000 tested, 3.8% active;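 active = mean replicate inhibition above about 79%, with every replicate also reaching it, limit read from the data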
Large screens that a line does not name were inactive. Sampled rows, rich in hits. Any-hit rate of the full collection: about 4.1%.

O=C(CN1CC[n+]2c(-c3ccccc3)csc21)c1ccc(Br)cc1	ALR inh 98.4 (no result: IDE cell activ)
O=S1(=O)CC2SC(=S)N(Cc3ccccc3)C2C1 (stereo unspecified)	none (no result: IDE cell activ)
O=C(CN(C(=O)c1csnn1)c1ccccc1Cl)NC1CCCC1	none
Cc1ccc(C(=O)N/N=c2\oc3ccccc3cc2C(N)=O)cc1	none (no result: ALR inh)
CCOc1cccc(/C=N/NC(=O)c2cccnc2)c1O	ALR inh inconclusive
Cc1ccc(C(=O)NNC(=S)NC(=O)c2ccccc2)cc1	none (no result: M18AAP inhibitor)
CSc1ncc2[nH]c(C(O)c3ccccc3)nc2n1 (stereo unspecified)	none (no result: IDE inh, PolyA inhibitor, M18AAP inhibitor, ALR inh)
O=C(O)c1ccc(N/N=C/c2ccc3c(c2)OCO3)cc1	ALR inh 98.7 (no result: IDE cell activ)
O=C(c1cc2ccccc2oc1=O)N(Cc1ccccc1)CC1CCCO1 (stereo unspecified)	none
CN(C)/C=C(\C#N)C(=O)Nc1ccc(O)cc1F	ALR inh 99
C=CCn1c(SCC(=O)c2ccc(Cl)cc2)nnc1-c1ccc2c(c1)OCO2	ALR inh 92
Cc1c(O)ccc2cc(S(=O)(=O)c3ccccc3)c(=O)oc12	CaV13 ICDI inh 34 (no result: ALR inh)
CNC(=O)CSc1nc(-c2ccccc2)c(-c2ccccc2)[nH]1	ALR inh inconclusive
COc1cc(C2C(C#N)=C(N)Oc3n[nH]c(-c4cccs4)c32)cc(OC)c1O (stereo unspecified)	M18AAP inhibitor 28, ALR inh 89
CCCn1c(=N)c(S(=O)(=O)c2ccccc2)cc2c(=O)n3ccccc3nc21	CaV13 ICDI inh 129
COc1ccccc1-c1n[nH]c(=S)n1Cc1ccccc1	ALR inh 85.6
CCCCCCCCN1C(=O)[C@@H](CC(=O)N2CCN(C(=O)OCC)CC2)C[C@@]2(C(=O)OC)C1=C[C@H](C(C)(C)C)O[C@@H]2C	none (no result: IDE cell activ, IDE inh, PolyA inhibitor, M18AAP inhibitor, ALR inh)
CSc1ccccc1OCc1cc(C(=O)NCCn2nc(C)cc2C)no1	IDE cell activ 34.0
CC(=O)N1CCN(S(=O)(=O)c2cccc(C(=O)Nc3ccccc3N3CCCC3)c2)CC1	ALR inh 97.4 (no result: M18AAP inhibitor)
O=Nc1ccc(NOC(=O)c2ccccc2Br)cc1	none
COc1cc(C2c3[nH]c4ccccc4c3CC3COC(=O)N32)cc(OC)c1O (stereo unspecified)	none (no result: IDE inh, PolyA inhibitor, M18AAP inhibitor, ALR inh)
CC(C)c1ccc(S(=O)(=O)N2CCN(C(=O)Cc3ccsc3)CC2)cc1	none (no result: M18AAP inhibitor, ALR inh)
O=C(NCCCN1CCOCC1)c1onc(CSc2ccccn2)c1C(=O)NCCCN1CCOCC1	none (no result: M18AAP inhibitor)
COCC1CN(CCc2ccc(F)cc2)S(=O)(=O)c2c(OCCN3C(=O)[C@@H]4[C@H](C3=O)[C@@H]3C=C[C@H]4C3)cccc2O1 (stereo partly specified)	none (no result: IDE cell activ, IDE inh, PolyA inhibitor, M18AAP inhibitor, ALR inh)
O=C(CN1CCCc2ccccc21)NCCc1ccc(F)cc1	ALR inh 108
Cc1ccc(C2=Nn3c(COc4ccc(Cl)cc4)nnc3SC2CC(=O)O)cc1 (stereo unspecified)	ALR inh 98
CCOc1cc(/C=N/Nc2nnc(C)n2N)ccc1O	ALR inh 99
CC1CCC2(CC1)NC(=O)N(CC(=O)Nc1cccnc1Cl)C2=O (stereo unspecified)	none (no result: PolyA inhibitor, M18AAP inhibitor, ALR inh)
CCOC(=O)[C@]12CCCC=C1N(Cc1ccc3c(c1)OCO3)C(=O)[C@H](CC(=O)NCc1cccc(C(F)(F)F)c1)C2	none (no result: IDE cell activ, IDE inh, PolyA inhibitor, M18AAP inhibitor, ALR inh)
CCOc1cc(/C=N/Nc2ncnc(Cl)c2N)ccc1O	ALR inh 99
COc1ccc(N2CCN(C(=O)CNC(=O)c3cccs3)CC2)cc1	ALR inh 95.1
Cn1c(CNc2ccc(F)cc2)nc2ccccc21	ALR inh 85 (no result: IDE inh)
O=C(O)Cn1cc(/C=c2/sc3nc4ccccc4n3c2=O)c2ccccc21	ALR inh 99
CC1CCC(NC(=O)Cn2ncc3ccccc32)CC1 (stereo unspecified)	none
CC(=O)CSc1cc(-c2ccccc2)nc2ncnn12	ALR inh 97.8
CCNc1nc(-c2ccc(OC(F)F)cc2)c(C)s1	none (no result: ALR inh)
COc1cccc(N2CCN(C(=O)c3ccc(CS(=O)Cc4ccc(C)cc4)o3)CC2)c1 (stereo unspecified)	ALR inh 79
COc1ccc(SCCc2ccncc2)cc1	ALR inh 93
CCN(CCCNC(=O)CCNC(=O)Cn1cnc2ccccc2c1=O)c1ccccc1	ALR inh 99
